In PubChem BioAssay (Tox21):
Records with an inconclusive call do not appear. Active and inactive are the calls of the source. Unless noted, calls come from the whole dose curve; as a rule, active = well fitted curve in the direction sought with a large enough effect in the repeat runs; inconclusive = weak or mixed curves; inactive = no such curve, though single readings can be large; an effect the other way counts as inactive or inconclusive.

What was measured:
[1] = qHTS assay to identify small molecule antagonists of the glucocorticoid receptor (GR) signaling pathway - cell viability counter screen (AID 720693); settings: GR-bla HeLa viability, CellTiter-Glo luminescence, 18 h, with 5 nM dexamethasone present; series mostly up to 58.5 µM; note: nearly all actives have a fitted effect of over 55% in size
[2] = qHTS assay to identify small molecule antagonists of the androgen receptor (AR) signaling pathway - cell viability counter screen (AID 743033; note: nearly all actives have a fitted effect of over 45% in size); settings: AR-bla HEK293 viability, CellTiter-Glo luminescence, 16 h; series mostly up to 58.5 µM
[3] = qHTS assay to identify small molecule antagonists of the androgen receptor (AR) signaling pathway using the MDA cell line - cell viability counter screen (AID 743041; note: nearly all actives have a fitted effect of over 45% in size); settings: MDA-kb2 viability, CellTiter-Fluor, 16 h, cells co-treated with R1881 androgen agonist; series mostly up to 70.3 µM
How it was run: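 Cells were plated at 3,000 per well and left 5 h. Compounds in DMSO were then pinned in, followed by R1881. After 16 h at 37C, CellTiter-Fluor fluorescence gave viability.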

[4] = qHTS assay to identify small molecule antagonists of the thyroid receptor (TR) signaling pathway (AID 743065); settings: GH3.TRE-Luc, T3-stimulated luciferase inhibition, 23.5 h; series mostly up to 70.3 µM; note: nearly all actives have a fitted effect of over 55% in size
How it was run: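 Antagonism measured as loss of luciferase signal in GH3 cells stably carrying a TRE-luciferase reporter, co-treated with compound and T3 (1 nM final) for 23.5 h at 37 C. Viability was read in the same well by CellTiter-Fluor.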

[5] = test system: thyroid hormone receptor (rat, GH3 cells); assay: qHTS assay to identify small molecule agonists of the thyroid receptor (TR) signaling pathway (AID 743066; calls by dose curve); settings: GH3.TRE-Luc cells, TR agonist luciferase, 24 h; series mostly up to 83.9 µM
[6] = molecular target: Estrogen receptor (Homo sapiens) (UniProt P03372); assay: qHTS assay to identify small molecule antagonists of the estrogen receptor alpha (ER-alpha) signaling pathway (AID 743069; active = well fitted curve in the direction sought with a large enough effect in the signal ratio in the repeat runs, not every such curve was filed as active; the % refers to the signal ratio); settings: HEK293 ER-alpha-UAS-bla, beta-lactamase ratio, antagonist mode; series mostly up to 69.4 µM
Sequence of Estrogen receptor (Homo sapiens) (P03372 whole entry, looked up): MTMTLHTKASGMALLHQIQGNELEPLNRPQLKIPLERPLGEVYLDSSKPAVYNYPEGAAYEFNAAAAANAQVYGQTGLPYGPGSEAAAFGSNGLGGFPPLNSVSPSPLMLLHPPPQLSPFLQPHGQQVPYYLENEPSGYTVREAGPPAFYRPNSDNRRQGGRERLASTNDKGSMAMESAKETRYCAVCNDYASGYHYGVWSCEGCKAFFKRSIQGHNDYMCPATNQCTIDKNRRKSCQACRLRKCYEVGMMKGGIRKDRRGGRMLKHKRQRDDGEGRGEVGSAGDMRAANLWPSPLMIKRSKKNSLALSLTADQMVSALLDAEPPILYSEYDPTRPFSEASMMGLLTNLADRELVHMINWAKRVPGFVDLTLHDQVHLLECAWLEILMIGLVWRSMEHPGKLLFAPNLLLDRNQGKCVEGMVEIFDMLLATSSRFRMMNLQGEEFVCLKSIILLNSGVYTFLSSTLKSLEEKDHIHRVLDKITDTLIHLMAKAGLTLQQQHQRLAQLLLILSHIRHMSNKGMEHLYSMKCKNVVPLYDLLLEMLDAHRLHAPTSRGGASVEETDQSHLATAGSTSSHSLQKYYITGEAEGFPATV
How it was run: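 ER-alpha-UAS-bla GripTite HEK293 line; 2% charcoal-stripped FBS overnight; plated, 4 hr 37C/5% CO2; cpd in DMSO + 17beta-estradiol, 18 hr 37C; LiveBLAzer B/G FRET substrate 2 hr RT; fluorescence intensity.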

[7] = qHTS assay to identify small molecule antagonists of the estrogen receptor alpha (ER-alpha) signaling pathway - cell viability counter screen (AID 743074; calls by dose curve;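 note: HEK293 cells carrying ER-alpha-UAS-bla reporter stimulated with 17beta-estradiol; nearly all actives have a fitted effect of over 45% in size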); settings: ERalpha-bla HEK293 viability, CellTiter-Glo luminescence, 18 h; series mostly up to 69.4 µM
[8] = molecular target: Estrogen receptor (Homo sapiens) (UniProt P03372); assay: qHTS assay to identify small molecule agonists of the estrogen receptor alpha (ER-alpha) signaling pathway (AID 743075; calls by dose curve;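 note: HEK293 GripTite cells with ER-alpha and UAS-driven beta-lactamase reporter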); settings: HEK293 ER-alpha-UAS-bla, beta-lactamase FRET ratio, 18 h; series mostly up to 70.1 µM
[9] = molecular target: Estrogen receptor (Homo sapiens) (UniProt P03372); assay: qHTS assay to identify small molecule agonists of the estrogen receptor alpha (ER-alpha) signaling pathway using the BG1 cell line (AID 743079); settings: BG1Luc4E2 cells, ERE-luciferase agonist, 22 h; series mostly up to 70.3 µM; note: nearly all actives have a fitted effect of over 20% in size
[10] = qHTS assay to identify small molecule antagonists of the estrogen receptor alpha (ER-alpha) signaling pathway using the BG1 cell line (AID 743080; calls by dose curve;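 note: BG1 cells stimulated with 17beta-estradiol alongside compound; nearly all actives have a fitted effect of over 25% in size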); settings: BG1Luc4E2 ERE-luciferase antagonist mode, luminescence; series mostly up to 70.3 µM
How it was run: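 Luminescence from a 4×ERE-luciferase reporter in BG1-Luc-4E2 cells served as read-out. Cells, pre-cultured 5 days in stripped-serum phenol-red-free medium, were exposed to compound with 17beta-estradiol co-stimulation for 21.5 h at 37 C.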

[11] = qHTS assay to identify small molecule antagonists of the estrogen receptor alpha (ER-alpha) signaling pathway using the BG1 cell line - cell viability counter screen (AID 743081); settings: BG1Luc4E2 viability, CellTiter-Fluor, 22 h; series mostly up to 70.3 µM;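 note: compound given together with 17beta-estradiol as the ER stimulus; nearly all actives have a fitted effect of over 45% in size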
Aromatase (Homo sapiens) = Aromatase (Homo sapiens) (UniProt P11511); assay: qHTS assay to identify aromatase inhibitors (AID 743083); settings: MCF-7 aro ERE, testosterone-driven ERE luciferase, 24 h; series mostly up to 70.3 µM; note: nearly all actives have a fitted effect of over 55% in size
Sequence of Aromatase (Homo sapiens) (P11511 whole entry, looked up): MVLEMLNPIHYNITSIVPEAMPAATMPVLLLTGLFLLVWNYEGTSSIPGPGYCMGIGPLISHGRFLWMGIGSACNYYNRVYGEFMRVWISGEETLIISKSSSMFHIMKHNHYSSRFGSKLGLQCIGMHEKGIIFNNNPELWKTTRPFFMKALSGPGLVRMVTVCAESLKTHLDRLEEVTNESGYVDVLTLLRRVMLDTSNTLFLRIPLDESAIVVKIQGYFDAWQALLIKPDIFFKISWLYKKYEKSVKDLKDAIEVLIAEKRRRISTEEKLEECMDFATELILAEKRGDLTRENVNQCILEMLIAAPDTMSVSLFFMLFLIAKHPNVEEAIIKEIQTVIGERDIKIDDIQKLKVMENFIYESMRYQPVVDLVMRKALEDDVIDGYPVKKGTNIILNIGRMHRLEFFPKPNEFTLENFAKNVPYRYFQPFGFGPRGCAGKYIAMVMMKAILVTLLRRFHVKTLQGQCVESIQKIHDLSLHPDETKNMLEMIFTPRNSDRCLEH

[12] = qHTS assay to identify small molecule antagonists of the thyroid receptor (TR) signaling pathway - cell viability counter screen (AID 743064); settings: GH3.TRE-Luc viability, CellTiter-Fluor, 24 h; series mostly up to 70.3 µM; note: nearly all actives have a fitted effect of over 50% in size
How it was run: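 GH3.TRE-Luc rat pituitary cells dosed after 4 hr plating, co-stimulated with T3 at 1 nM final, incubated 23.5 h at 37 C. Viability measured in the same wells by CellTiter-Fluor fluorescence after 30 min further at 37 C.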

[13] = qHTS assay for identifying genotoxic compounds that show differential cytotoxicity against isogenic chicken DT40 cell lines with known DNA damage response pathways - wild type cell line (AID 743012); settings: DT40 wild type chicken cells viability, CellTiter-Glo, 40 h; series mostly up to 68.4 µM; note: nearly all actives have a fitted effect of over 60% in size
How it was run: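 Using parental DT40 (300 cells/well), compounds delivered in DMSO incubate 40 h at 37 C/5% CO2. CellTiter-Glo reagent then stands 30 min at room temperature, and luminescence gives cell viability.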

[14] = qHTS assay for identifying genotoxic compounds that show differential cytotoxicity against isogenic chicken DT40 cell lines with known DNA damage response pathways - Rev3 mutant cell line (AID 743014); settings: chicken DT40 Rev3-/- viability, CellTiter-Glo, 40 h; series mostly up to 68.4 µM; note: nearly all actives have a fitted effect of over 55% in size
[15] = qHTS assay for identifying genotoxic compounds that show differential cytotoxicity against isogenic chicken DT40 cell lines with known DNA damage response pathways - Rad54/Ku70 mutant cell line (AID 743015); settings: DT40 Rad54/Ku70 mutant viability, CellTiter-Glo, 40 h; series mostly up to 66.8 µM; note: nearly all actives have a fitted effect of over 60% in size
[16] = molecular target: Androgen receptor (Homo sapiens) (UniProt P10275); assay: qHTS assay to identify small molecule antagonists of the androgen receptor (AR) signaling pathway (AID 743035; active = well fitted inhibition curve with a large enough effect in the signal ratio in the repeat runs, not every such curve was filed as active; the % refers to the signal ratio); settings: HEK293 AR-UAS-bla, R1881-stimulated, beta-lactamase FRET, 16 h; series mostly up to 58.5 µM
Sequence of Androgen receptor (Homo sapiens) (P10275 whole entry, looked up): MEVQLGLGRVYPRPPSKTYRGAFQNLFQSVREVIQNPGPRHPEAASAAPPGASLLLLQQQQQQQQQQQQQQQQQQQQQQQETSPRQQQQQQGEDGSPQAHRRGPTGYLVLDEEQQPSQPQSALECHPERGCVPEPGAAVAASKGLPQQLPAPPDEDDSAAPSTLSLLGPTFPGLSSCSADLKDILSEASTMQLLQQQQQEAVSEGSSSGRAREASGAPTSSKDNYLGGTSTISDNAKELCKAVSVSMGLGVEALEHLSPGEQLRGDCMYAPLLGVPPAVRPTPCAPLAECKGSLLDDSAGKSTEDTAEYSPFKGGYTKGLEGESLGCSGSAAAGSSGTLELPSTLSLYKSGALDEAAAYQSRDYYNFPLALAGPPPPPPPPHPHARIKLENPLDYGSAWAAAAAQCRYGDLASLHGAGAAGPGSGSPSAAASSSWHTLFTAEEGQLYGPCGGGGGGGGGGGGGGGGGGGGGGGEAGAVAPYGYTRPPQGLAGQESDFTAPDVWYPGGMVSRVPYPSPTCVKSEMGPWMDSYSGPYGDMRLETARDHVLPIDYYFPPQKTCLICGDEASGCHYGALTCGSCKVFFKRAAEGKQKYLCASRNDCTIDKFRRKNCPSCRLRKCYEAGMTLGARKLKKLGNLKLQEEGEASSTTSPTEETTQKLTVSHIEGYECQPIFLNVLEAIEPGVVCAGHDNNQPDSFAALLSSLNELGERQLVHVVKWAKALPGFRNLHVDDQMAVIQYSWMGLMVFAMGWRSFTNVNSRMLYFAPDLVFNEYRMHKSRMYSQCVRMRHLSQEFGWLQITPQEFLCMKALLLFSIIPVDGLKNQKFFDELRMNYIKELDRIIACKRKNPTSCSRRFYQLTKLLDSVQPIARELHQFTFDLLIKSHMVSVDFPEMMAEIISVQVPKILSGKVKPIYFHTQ
How it was run: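 Using qHTS, AR-UAS-bla GripTite HEK293 cells received compound, then R1881, and were cultured 16 h at 37C/5% CO2 before a 2 h room-temperature LiveBLAzer B/G FRET substrate step and fluorescence measurement.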

[17] = molecular target: Androgen receptor (Homo sapiens) (UniProt P10275); assay: qHTS assay to identify small molecule agonists of the androgen receptor (AR) signaling pathway (AID 743036; active = well fitted activation curve with a large enough effect in the signal ratio in the repeat runs, with a control signal flat, not every such curve was filed as active; the % refers to the signal ratio); settings: HEK293 AR-UAS-bla GripTite, beta-lactamase FRET ratio, 16 h; series mostly up to 62.4 µM
How it was run: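 AR-UAS-bla HEK293 cells, plated 4 h before dosing, were treated with compound for 16 h at 37C. beta-Lactamase reporter read after 2 h with LiveBLAzer B/G FRET substrate at room temperature.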

[18] = molecular target: Androgen receptor (Homo sapiens) (UniProt P10275); assay: qHTS assay to identify small molecule agonists of the androgen receptor (AR) signaling pathway using the MDA cell line (AID 743040; note: nearly all actives have a fitted effect of over 20% in size); settings: MDA-kb2 AR-luc cells, MMTV luciferase, 16 h; series mostly up to 70.3 µM
How it was run: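 Cells plated, 5 h at 37C/0% CO2; compound or DMSO pinned; 16 h at 37C; ONE-Glo added; luminescence measured after 30 min at room temperature. Reporter line: MDA-kb2 with MMTV-luciferase responsive to AR and GR.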

[19] = molecular target: Androgen receptor (Homo sapiens) (UniProt P10275); assay: qHTS assay to identify small molecule antagonists of the androgen receptor (AR) signaling pathway using the MDA cell line (AID 743042; note: nearly all actives have a fitted effect of over 55% in size); settings: MDA-kb2 AR-luc, MMTV luciferase, R1881 antagonist, 16 h; series mostly up to 70.3 µM
How it was run: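 Antagonist mode: compounds plus R1881 agonist added to MDA-kb2 AR-luc cells, incubated 16 h at 37C. Luciferase reporter luminescence quantified, with multiplexed CellTiter-Fluor readout for cell viability.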

Measured: Potency

O=C(Cl)c1cccc([N+](=O)[O-])c1
not listed: [12] | [13] | [14] | [15] | [16] | [17] | [18] | [19]
inactive: all other assays above

C1CCOC1
inactive: [1] | [2] | [3] | [12] | [7] | [11] | Aromatase (Homo sapiens)

OCCN(CCO)c1ccccc1
not listed: [1] | [3] | [6] | [9]
inactive: all other assays above

CC(C)c1ccccc1
not listed: [2] | [3] | Aromatase (Homo sapiens) | [13]
inactive: all other assays above

CC1(C)O[C@@H]2C[C@H]3[C@@H]4CCC5=CC(=O)CC[C@]5(C)[C@@]4(F)[C@@H](O)C[C@]3(C)[C@]2(C(=O)CCl)O1
not listed: [1] | [8] | [10] | [16] | [17] | [18] | [19]
inactive: all other assays above

CO[Si](C)(C)OC
not listed: [13] | [14] | [15] | [16] | [17] | [18] | [19]
inactive: all other assays above
